Screening data deposited in PubChem BioAssay by several laboratories.
MEKK2 WT-MEK5 – raises or lowers MEK5 binding to wildtype human MEKK2 PB1 domain. Q9Y2U5. binding response (% of control), % at 10 µM. 290,000 tested, 1.1% active. bead flow cytometry, Alexa488-MEK5 binding to MEKK2 WT; actives lie on both sides; in the data active means binding response below about 67% or above about 130%
CRFBP-R2 block – CRF-BP/CRF-R2 complex antagonism. HEK293 CRF-R2/CRF-BP, CRF-induced calcium fluorescence. inhibition, % at 11.8 µM. 350,000 tested, 0.59% active. AID 588475;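 active means inhibition of the ligand-induced calcium signal above about 50% at the single tested concentration, limit read from the data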
ABCB6 inh 2 – blocks the human ABCB6 transporter. Q9NP58. K562-ABCB6 porphyrin accumulation, flow cytometry, 1 h; hits give low values. fluorescence ratio to DMSO, % at 10 µM. 360,000 tested, 0.19% active;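 active means fluorescence ratio to DMSO below 75%, the collection mean minus 3 SD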;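 further: signal is porphyrin accumulated inside mitochondria; 100% equals median channel fluorescence of DMSO control wells; lower ratio means ABCB6 inhibition with less porphyrin fluorescence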
Target sequence (Q9NP58 whole entry, looked up): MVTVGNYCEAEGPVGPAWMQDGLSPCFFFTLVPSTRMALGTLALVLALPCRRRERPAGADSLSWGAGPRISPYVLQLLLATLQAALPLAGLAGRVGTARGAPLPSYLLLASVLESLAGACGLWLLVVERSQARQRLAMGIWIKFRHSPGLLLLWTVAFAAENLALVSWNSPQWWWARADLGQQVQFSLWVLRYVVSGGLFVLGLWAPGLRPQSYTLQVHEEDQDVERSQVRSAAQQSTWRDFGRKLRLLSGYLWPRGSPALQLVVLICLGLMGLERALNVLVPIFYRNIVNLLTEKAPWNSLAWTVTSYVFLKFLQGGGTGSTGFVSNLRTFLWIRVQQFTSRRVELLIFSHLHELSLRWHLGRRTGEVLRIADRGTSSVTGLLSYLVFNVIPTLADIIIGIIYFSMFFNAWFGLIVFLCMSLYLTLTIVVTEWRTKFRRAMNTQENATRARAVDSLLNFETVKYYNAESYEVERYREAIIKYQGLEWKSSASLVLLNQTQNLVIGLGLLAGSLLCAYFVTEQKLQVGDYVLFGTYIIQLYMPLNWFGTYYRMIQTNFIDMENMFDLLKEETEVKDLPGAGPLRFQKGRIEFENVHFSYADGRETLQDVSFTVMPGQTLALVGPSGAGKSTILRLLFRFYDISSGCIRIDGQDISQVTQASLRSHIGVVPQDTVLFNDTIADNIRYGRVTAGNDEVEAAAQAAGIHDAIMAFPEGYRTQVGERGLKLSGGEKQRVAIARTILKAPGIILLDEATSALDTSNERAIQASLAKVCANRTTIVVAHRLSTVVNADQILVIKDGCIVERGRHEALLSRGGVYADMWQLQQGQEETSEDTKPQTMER
MEKK2mut PB1 HTS – signal of MEK5 binding to mutant human MEKK2 PB1 domain | percent response, % at 10 µM | 290,000 tested, 0.35% active | bead flow cytometry, Alexa488-MEK5 binding to MEKK2 mutant | AID 1530; in the data active means percent response above about 24%, passing the limit was not always enough
MEKK3 PB1 HTS – modulators (inhibitors or enhancers) of MEK5 binding to human MEKK3 PB1 domain | AID 1529 | binding response (% of control), % at 10 µM | 290,000 tested, 1.4% active | bead-based flow cytometry, Alexa488-MEK5 binding to MEKK3; actives lie on both sides; 0 = blocked by unlabeled MEK5, 100 = vehicle;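 active means binding response more than 3 SD above or below the average of its plate-row segment, actives on both sides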;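 further: Alexa488 bead fluorescence after subtracting the streptavidin-only scavenger bead signal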
CRFBP-R2 agonist – agonists of human CRF-binding protein/CRF-R2 receptor complex; HEK293 CRF-R2/CRF-BP, calcium dye fluorescence (FLIPR); percent of saturating CRF peptide response; activation, % at 13.2 µM; 350,000 tested, 0.46% active;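 active means activation of at least 50%, plus an integration ratio under a set limit after plate pattern correction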;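 further: plate controls were neutral control wells without compound for no effect and CRF at EC100 for full effect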
ABCB6 inh CP1 – human ABCB6 transporter inhibition | shares compounds with ABCB6 inh 2 | AID 602430 | 700 tested, under 10 active | K562-ABCB6 porphyrin accumulation, flow cytometry, 1 h; hits give low values | ratio response (% of DMSO), % at 10 µM;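 active means repeat-averaged ratio response below 75% of DMSO, the collection mean minus 3 SD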;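 further: median porphyrin fluorescence at 575 nm with 488 nm excitation from mitochondria; lower ratio means less porphyrin signal so ABCB6 inhibition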
Numbers without * were called inactive; i = inactive; nt = not tested or not shown. Most compounds without a hit are left out; they make up all but 2.9% or so of the library.

SMILES	MEKK2 WT-MEK5	CRFBP-R2 block	ABCB6 inh 2	MEKK2mut PB1 HTS	MEKK3 PB1 HTS	CRFBP-R2 agonist	ABCB6 inh CP1
CCOc1ccc2nc(NC(=O)C3=NN(c4ccccc4)C(=O)CC3)sc2c1	nt	0	74*	nt	nt	-1	100
COCCCNC(=O)c1ccc2c(c1)CCN2S(C)(=O)=O	102	12	69*	9	104	-1	98
CCCN(CCC)CCCNC(=O)c1cc2cc3ccc(Cl)cc3nc2o1	106	-2	73*	9	100	1	103
CCc1cc(=O)oc2c(C)c(OCC(=O)N3CCCc4ccccc43)ccc12	101	-17	74*	5	101	1	99
O=C1CCCCN1CCC(=O)N1CCCC(N2CCN(c3ccccc3)CC2)C1 (stereo not given)	95	-11	100	-1	95	0	nt
CC(=O)c1c(C)oc2ccc(NS(=O)(=O)c3ccc(F)cc3C)cc12	101	-12	73*	1	102	-1	101
CCN(CC(=O)Nc1cc(Cl)ccc1C)C(=O)c1ccc(N2CCCC2=O)cc1	nt	6	97	nt	nt	-1	nt
O=C(c1ccc2c(c1)OCO2)N(c1ccc(Br)cc1)C1C=CS(=O)(=O)C1 (stereo not given)	105	-3	99	6	104	1	nt
Cc1cc(S(=O)(=O)N2CCN(CC(=O)NCCc3cccs3)CC2)ccc1Br	nt	6	102	nt	nt	0	nt
COc1ccc(CN(CCCN2CCOCC2)C(=O)Nc2ccccc2)cc1OC	111	0	68*	7	106	0	98
Cc1nn(-c2ccccc2Cl)c(Cl)c1/C=N/Nc1nc2ccccc2s1	97	16	66*	-1	98	-5	95
COc1ccc2oc(C(=O)NC3(C)CCS(=O)(=O)C3)c(C)c2c1 (stereo not given)	nt	10	102	nt	nt	2	nt
CC(OC(=O)c1ccc(=O)n(Cc2ccccc2)n1)C(=O)Nc1cccc(Cl)c1 (stereo not given)	nt	-21	68*	nt	nt	-2	101
Cc1coc2c1c(C)cc1oc(=O)c(Cc3ccccc3)c(C)c12	112	-2	66*	7	88	4	100
O=C(O)c1cc(O)ccc1NC(=O)C(c1ccccc1)c1ccccc1	102	6	104	1	99	0	nt
Cc1nc(Cl)cc(N/N=C/c2ccc(O)cc2)n1	115	8	96	17	112	1	nt
COc1ccccc1C1CCN(Cc2cccc3ccccc23)CC1	119	-9	68*	18	108	0	99
CCOC(=O)c1nc2sc(C)c(C)c2c(=O)[nH]1	103	-19	99	1	104	-2	nt
O=S(=O)(c1cc(F)ccc1F)N1CCN(c2ncccn2)CC1	99	-1	96	-4	102	0	nt
COC(=O)C(NC(=O)CCc1nnc2ccc(N3CCCCC3)nn12)C(C)C (stereo not given)	106	-11	100	1	102	-1	100
CN(C)c1ccc(NC(=O)CSc2nnc(C3CCCCC3)n2N)cc1	102	1	12*	9	103	0	99
CC1CCc2sc(C(=O)NNS(=O)(=O)c3ccc(F)c(F)c3F)cc2C1 (stereo not given)	nt	-2	106	nt	nt	-4	nt
O=C(Nc1ccc2c(c1)OCO2)C1Cc2c(-c3ccc(Cl)cc3)ccnc2O1 (stereo not given)	nt	nt	97	nt	nt	nt	97
CCOc1ccccc1NC(=O)CCCNC(=O)Cn1cnc2sc(C)c(C)c2c1=O	108	-9	101	7	104	-1	nt
N#CCCC(CCC#N)(CCC#N)c1cc[n+](CCc2ccccn2)cc1	nt	6	99	nt	nt	-2	nt
SMILES	MEKK2 WT-MEK5	CRFBP-R2 block	ABCB6 inh 2	MEKK2mut PB1 HTS	MEKK3 PB1 HTS	CRFBP-R2 agonist	ABCB6 inh CP1
O=C1N[C@@H](Cc2ccccc2)C(=O)N1CCN1CCOCC1	94	-7	48*	-2	94	-1	97
COCCCN(C(=O)Cc1csc(-c2cccc(Cl)c2)n1)c1c(N)n(Cc2ccccc2)c(=O)[nH]c1=O	nt	-1	102	nt	nt	1	nt
CCOCCCN(C(=O)Cn1nnc(-c2ccc(C)o2)n1)C(C(=O)NC1CCCC1)c1ccco1 (stereo not given)	100	0	103	3	102	-1	nt
Cc1cccc(N2CCN(C(=O)CCN3C(=O)C4C5C=CC(C5)C4C3=O)CC2C)c1 (stereo not given)	103	4	67*	0	100	-1	96
O=C(c1ccc(COc2ccc(Br)cc2)o1)N1N=C(C(F)F)CC1(O)C(F)F (stereo not given)	107	23	94	-2	108	0	100
COc1cccc(NC(=O)CN(C)C(=O)CCN2C(=O)C3CC=CCC3C2=O)c1 (stereo not given)	nt	11	96	nt	nt	-1	nt
COCCNC(=O)c1cc2nc(-c3ccccc3)cc(C)n2n1	86	-3	68*	-8	102	1	99
COc1ccc(S(=O)(=O)NC(=O)C2(C)CCN2C(=O)Cc2cccc3ccccc23)cc1 (stereo not given)	nt	nt	104	nt	nt	nt	99
CC1CCN(c2ccc3nnc(CCC(=O)NC(C)C)n3n2)CC1	101	7	97	1	102	1	91
O=C(CCN1C(=O)C2C3CC(C(Br)C3Br)C2C1=O)OCC(=O)c1ccccc1 (stereo not given)	59	-7	71*	-3	59	-2	99
CCOc1ccc(C(=O)N[C@H](C(=O)Nc2ccc(OC)c(S(=O)(=O)N3CCOCC3)c2)C(C)C)cc1	99	15	73*	-3	99	-5	99
CN(C)C1=NC[C@H](Cc2ccccc2)N1CC1CCCC1	nt	3	72*	nt	nt	-1	98
CC1CCN(CCNC(=O)CCS(=O)(=O)c2ccc(Br)cc2)CC1	114	-1	7.0*	13	102	3	95
Nc1nonc1-n1nncc1-c1ccccc1	102	-58	6.0*	8	98	-2	100
CS(=O)(=O)c1cccc(C(=O)OCC(=O)NC(=O)Nc2ccccc2F)c1	nt	12	99	nt	nt	-1	nt
